Data from PubChem BioAssay (Tox21).
Inconclusive results are not listed. Entries that show only a call come without a potency. Calls of active or inactive are those of the source. Calls come from the whole dose curve.

biological target: Progesterone receptor (Homo sapiens) (UniProt P06401); assay: qHTS assay to identify small molecule agonists of the progesterone receptor (PR) signaling pathway (AID 1346784); settings: PR-UAS-bla HEK293T, beta-lactamase FRET ratio, 16 h; series mostly up to 92.4 µM; note: nearly all actives have a fitted effect of over 30% in size
Source text: U.S. Tox21 Program National Center for Advancing Translational Sciences [NCATS] NIH Chemical Genomics Center [NCGC] U.S. Environmental Protection Agency [EPA] National Institutes of Environmental Health Sciences [NIEHS] National Toxicology Program [NTP] U.S. Food and Drug Administration [FDA] […] Endocrine disrupting chemicals (EDCs) and their interactions with steroid hormone receptors like PR causes disruption of normal endocrine function. To identify the compounds that activate PR signaling, a PR-UAS-bla GripTite cell line i.e. PR-UAS-bla HEK 293T (Invitrogen, Carlsbad, CA, USA) containing a beta-lactamase reporter gene under the control of an Upstream Activator Sequence (UAS) was used to screen Tox21 10K compound library.
Tox21 Assay Protocol Summary: PR-UAS-bla HEK 293T cells were dispensed at 3,000 cells/5 uL of assay medium containing 2% charcoal stripped FBS per well into black wall/clear-bottom 1536-well plates using a Multidrop Combi (ThermoFisher Scientific, Waltham, MA) dispenser. After the assay plates were incubated at a 37C and 5% CO2 for 6hr, 23 nL of compounds dissolved in DMSO, positive controls or DMSO only was transferred to the assay plate by a Pintool station (Kalypsys, San Diego, CA). The plates were incubated at 37C and 5% CO2 for 16hr. Then 1 uL of LiveBLAzer B/G FRET substrate was added using a BioRAPTR FRD (Flying Reagent Dispenser, Aurora Discovery, San Diego, CA). After the plates were incubated at room temperature for 2 hours, fluorescence intensity was measured by an Envision plate reader (PerkinElmer, Shelton, CT).
Potency is the fitted concentration of half-maximal effect.

Chain of Progesterone receptor (Homo sapiens) (P06401 whole entry, looked up): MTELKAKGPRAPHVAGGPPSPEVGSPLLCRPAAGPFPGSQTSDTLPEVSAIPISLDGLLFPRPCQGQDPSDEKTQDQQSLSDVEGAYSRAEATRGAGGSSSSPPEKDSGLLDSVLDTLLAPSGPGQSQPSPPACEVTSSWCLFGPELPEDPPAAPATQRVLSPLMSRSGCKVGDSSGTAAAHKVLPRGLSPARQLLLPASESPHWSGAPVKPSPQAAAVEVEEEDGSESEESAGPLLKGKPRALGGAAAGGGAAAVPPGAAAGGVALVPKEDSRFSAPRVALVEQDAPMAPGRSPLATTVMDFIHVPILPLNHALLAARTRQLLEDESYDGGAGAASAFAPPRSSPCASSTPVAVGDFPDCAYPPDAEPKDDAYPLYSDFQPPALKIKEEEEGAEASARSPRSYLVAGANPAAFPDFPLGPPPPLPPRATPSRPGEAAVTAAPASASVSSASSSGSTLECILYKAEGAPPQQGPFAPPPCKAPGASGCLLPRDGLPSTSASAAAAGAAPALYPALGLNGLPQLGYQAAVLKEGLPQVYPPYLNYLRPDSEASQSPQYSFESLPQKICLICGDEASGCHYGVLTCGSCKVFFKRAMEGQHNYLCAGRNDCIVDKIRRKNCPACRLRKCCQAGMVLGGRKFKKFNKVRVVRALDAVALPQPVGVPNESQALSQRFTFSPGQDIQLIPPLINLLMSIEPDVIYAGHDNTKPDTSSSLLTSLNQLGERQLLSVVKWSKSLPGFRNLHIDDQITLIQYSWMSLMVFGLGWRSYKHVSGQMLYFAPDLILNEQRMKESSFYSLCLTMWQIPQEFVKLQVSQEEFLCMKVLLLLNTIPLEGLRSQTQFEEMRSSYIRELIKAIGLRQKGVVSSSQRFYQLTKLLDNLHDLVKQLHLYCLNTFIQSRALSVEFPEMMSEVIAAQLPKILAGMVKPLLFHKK

Row | SMILES | Potency
1 | Nc1ccc(C(=O)OCC(O)CO)cc1 (stereo not given) | inactive
2 | CCS(=O)(=O)CCn1c([N+](=O)[O-])cnc1C | inactive
3 | Cc1cccc(C(=O)O)c1[N+](=O)[O-] | inactive
4 | CCCCCC1CCCC(=O)O1 (stereo not given) | inactive
5 | C1=CCC(c2ccccc2)CC1 (stereo not given) | inactive
6 | CCCCCCCCC(=O)OCC | inactive
7 | CC(=O)OC(C)c1ccccc1 (stereo not given) | inactive
8 | Cc1oc(=O)oc1CN1CCN(c2cc3c(cc2F)c(=O)c(C(=O)O)c2n3C(C)S2)CC1 (stereo not given) | inactive
9 | O=C(O)/C=C/c1ccccc1 | inactive
10 | C=CCOCC(CO)(COCC=C)COCC=C | inactive
11 | CC(Cl)COP(=O)(OCC(C)Cl)OCC(C)Cl (stereo not given) | inactive
12 | CC1CCC(C(C)(C)S)C(=O)C1 (stereo not given) | inactive
13 | C=CC(C)(O)CC/C=C(\C)CC (stereo not given) | inactive
14 | CCCCOC(=O)C(=O)OCCCC | inactive
15 | CCC1COC(=O)O1 (stereo not given) | inactive
16 | CC1=CC[C@H](CC=O)C1(C)C | inactive
17 | Cc1nc(C)nc(N2C[C@@H](C)N(c3ccnc([C@@H](C)O)n3)[C@@H](C)C2)n1 | inactive
18 | CC(=O)c1ccc2c(c1)CCCC2 | inactive
19 | CCNC(=O)NCCCOc1cccc(CN2CCCCC2)c1 | inactive
20 | CNC(=O)C(c1ccccc1)c1ccccc1 | inactive

Row | SMILES | Potency
21 | NS(=O)(=O)c1ccccc1OC(F)(F)F | inactive
22 | O=P(O)(O)OCC(O)CO (stereo not given) | inactive
23 | CC(=O)Nc1ncc([N+](=O)[O-])s1 | inactive
24 | FC(F)(F)/C(=N\OCC1OCCO1)c1ccc(Cl)cc1 | inactive
25 | O=C(CN1CCN(Cc2ccc3c(c2)OCO3)CC1)N1c2ccccc2Sc2ccccc21 | inactive
26 | C=CCOc1c(Br)cc(C(C)(C)c2cc(Br)c(OCC=C)c(Br)c2)cc1Br | inactive
27 | CCC(C)N (stereo not given) | inactive
28 | CC(C)c1ccccc1O | inactive
29 | CCOc1ccc(NC(=O)OC(C)C)cc1OCC | inactive
30 | CCCCOC(=O)[C@@H](C)Oc1ccc(Oc2ccc(C(F)(F)F)cn2)cc1 | inactive
31 | Cc1c(C(C)C)c(=O)n(-c2ccccc2)n1C | inactive
32 | C=C(C)[C@@H]1CC[C@@H](C)C[C@@H]1O | inactive
33 | CCCCCCCCCCCCCCCCCCN(C)C | inactive
34 | O=C1OC(=O)c2cc(Oc3ccc4c(c3)C(=O)OC4=O)ccc21 | inactive
35 | C=COCCOCCOC=C | inactive
36 | CCCCC(C)C(=O)O (stereo not given) | inactive
37 | NC(=O)NNC(N)=O | inactive
38 | Nc1ccc(S(=O)(=O)NC(=O)c2ccccc2)cc1 | inactive
39 | N#CCCOCCOCCC#N | inactive
40 | O=S(=O)(O)CCO | 49.2 µM (active)
